{
  "source": "PubChem BioAssay AID2551",
  "about": "(National Center for Advancing Translational Sciences (NCATS), 2010)",
  "note": "About 17,000 (5.5%) of roughly 310,000 compounds were called active. Another 11% or so got no clear call; they are omitted. For the sample, actives were picked, then their nearest neighbours and some compounds at random. A number with no mark means an inactive call. Calls follow the shape of the dose curve; as a rule, active = well fitted inhibition curve with a large enough effect; inconclusive = small, poorly fitted or top-dose-only effect, or effect the other way; inactive = no such curve, though single readings can be large or run the other way. % is scaled to controls: 0 for no effect and ±100 for the full control effect; potency is read from the fitted curve at half-maximal effect.",
  "data": [
    {"target": "Nuclear receptor ROR-gamma (Mus musculus) (UniProt P51450)", "sequence (P51450 whole entry, looked up, the tested form may be a part)": "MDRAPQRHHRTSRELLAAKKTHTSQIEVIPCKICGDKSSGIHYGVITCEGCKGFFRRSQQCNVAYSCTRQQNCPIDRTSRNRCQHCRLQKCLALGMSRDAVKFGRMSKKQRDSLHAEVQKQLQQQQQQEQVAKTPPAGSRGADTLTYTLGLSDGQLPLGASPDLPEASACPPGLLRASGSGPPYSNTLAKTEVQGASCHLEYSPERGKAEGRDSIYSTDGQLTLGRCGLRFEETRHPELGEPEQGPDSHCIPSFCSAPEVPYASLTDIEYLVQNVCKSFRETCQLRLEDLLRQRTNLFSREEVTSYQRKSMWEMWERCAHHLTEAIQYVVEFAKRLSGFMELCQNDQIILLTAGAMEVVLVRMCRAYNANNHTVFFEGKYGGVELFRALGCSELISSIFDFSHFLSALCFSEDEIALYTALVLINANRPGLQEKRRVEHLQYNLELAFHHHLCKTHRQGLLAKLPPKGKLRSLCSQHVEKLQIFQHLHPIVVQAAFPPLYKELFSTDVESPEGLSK", "assay": "qHTS for inhibitors of ROR gamma transcriptional activity; also: nearly all actives have a fitted effect of over 60% in size", "conditions": "Drosophila S2 Gal4-RORgamma UAS-luciferase reporter, 20 h; series mostly up to 53.6 µM; activity change, negative = inhibition: at the top concentration", "procedure,_shortened": "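Stable Schneider cell line, Gal4 DNA-binding domain fused to ROR gamma, UAS-luciferase. Cmpd 1 hr RT → CuSO4 700 uM final → 20 hr RT → luciferase reagent 10 min → luminescence.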", "values": [
      {"smiles": "O=C(Nc1cccc(Cl)c1N1CCOCC1)c1cccnc1", "activity change, negative = inhibition": "-5.72%"},
      {"smiles": "CC(=O)N1CCOc2ccc(S(=O)(=O)N3CCC(C(=O)Nc4ccccc4F)CC3)cc21", "activity change, negative = inhibition": "3.01%"},
      {"smiles": "O=C(CNC(=O)c1ccc(Br)o1)Nc1ccccc1", "activity change, negative = inhibition": "-27.4%"},
      {"smiles": "COc1ccc2oc(C(=O)NCC(Cc3ccccc3)N(C)C)c(C)c2c1", "note": "(stereo not drawn)", "activity change, negative = inhibition": "-17.4%"},
      {"smiles": "O=C(N/N=C/c1ccccn1)c1ccc(S(=O)(=O)N2CCCCCC2)cc1", "activity change, negative = inhibition": "-13.7%"},
      {"smiles": "COc1ccc(S(=O)(=O)Nc2ccc(O)c(Sc3nc4ccccc4s3)c2)cc1", "activity change, negative = inhibition": "1.49% [at 10 µM]"},
      {"smiles": "CCc1ccc(/C=N/NC(=O)c2ccc(OC3CCCC3)cc2)s1", "Potency": "11.2 µM (active)"},
      {"smiles": "CCc1ccc(NC(=O)C(=O)NNC(=O)c2cccs2)cc1", "activity change, negative = inhibition": "-38.2%"},
      {"smiles": "COc1ccccc1OCCn1c(SCC(N)=O)nc2ccccc21", "activity change, negative = inhibition": "17.5%"},
      {"smiles": "Cc1cccc(NC(=O)Nc2nnc(-c3ccccc3)o2)c1", "activity change, negative = inhibition": "-2.44%"},
      {"smiles": "Cc1onc(-c2ccccc2)c1C(=O)Nc1ccccc1C#N", "activity change, negative = inhibition": "6.86%"},
      {"smiles": "COc1cccc(N(CC(=O)NC2CCCCCC2)S(=O)(=O)c2ccccc2)c1", "activity change, negative = inhibition": "-18.8%"},
      {"smiles": "Cc1c(C(=O)N/N=C/c2ccccc2)[nH]c2c([N+](=O)[O-])cccc12", "activity change, negative = inhibition": "-16.9%"},
      {"smiles": "COc1ccc(-n2ncc3c2CC(C)(C)CC3NC(=O)CCc2c(C)nn(C)c2C)cc1", "note": "(stereo not drawn)", "activity change, negative = inhibition": "17.1%"},
      {"smiles": "O=C1C=CC(=O)N1c1ccc(N2CCCCC2)cc1", "Potency": "5.62 µM (active)"},
      {"smiles": "Cc1c(C(=O)NCC(c2ccco2)N2CCCC2)oc2ccc(Cl)cc12", "note": "(stereo not drawn)", "activity change, negative = inhibition": "8.17%"},
      {"smiles": "COc1ccc(CNC(=O)C2CCN(C(=O)c3ccco3)CC2)cc1", "activity change, negative = inhibition": "-27.8%"},
      {"smiles": "O=C(CSc1nc2ccccc2o1)N/N=C/c1ccccc1C(=O)O", "activity change, negative = inhibition": "-6.91%"},
      {"smiles": "COc1ccc(-c2cc3n(n2)CCc2nc4ccccc4n2-3)cc1", "activity change, negative = inhibition": "23%"},
      {"smiles": "C[C@@H]1CC[C@@]2(OC1)O[C@H]1C[C@H]3[C@@H]4CC=C5C[C@@H](O)[C@H](O)C[C@]5(C)C4CC[C@]3(C)[C@H]1[C@@H]2C", "note": "(stereo partly drawn)", "activity change, negative = inhibition": "0%"},
      {"smiles": "COc1ccc(S(=O)(=O)NCCOc2ccccc2)cc1F", "activity change, negative = inhibition": "29.1%"},
      {"smiles": "COc1ccc(CC(=O)N2N=C(C)CC2(O)C(F)(F)F)cc1", "note": "(stereo not drawn)", "Potency": "7.94 µM (active)"},
      {"smiles": "COc1ccc(OCC(=O)Nc2ccc(NC(=O)c3ccco3)c(C)c2)cc1", "activity change, negative = inhibition": "0.594%"},
      {"smiles": "COc1cc(C(=O)NC(=S)NCc2ccco2)cc(OC)c1OC", "Potency": "6.31 µM (active)"},
      {"smiles": "CC(C)(C)c1cc[n+](-c2[nH]c(=O)sc2/C=N/N=C(\\[O-])c2ccccc2)cc1", "activity change, negative = inhibition": "-9.35%"},
      {"smiles": "O=C1C(=O)N(CC2COc3ccccc3O2)c2ccccc21", "note": "(stereo not drawn)", "activity change, negative = inhibition": "-0.423%"},
      {"smiles": "COc1ccccc1CN1CCCC(N2CCN(c3ccc(F)cc3)CC2)C1", "note": "(stereo not drawn)", "activity change, negative = inhibition": "-1.98%"},
      {"smiles": "CCOc1ccccc1-c1nc(CN2CCC(C(=O)N3CCOCC3)CC2)c(C)o1", "activity change, negative = inhibition": "-0.916%"},
      {"smiles": "CCCCc1nc2cc(C(=O)NCCc3cnn(C)c3)ccc2o1", "activity change, negative = inhibition": "32.8%"},
      {"smiles": "O=C1CCCc2c1nc(-c1cccc(Cl)c1)n2O", "activity change, negative = inhibition": "15.1%"},
      {"smiles": "COc1ccc(C(=O)C2CCCN(C(=O)c3cc(C)on3)C2)cc1F", "note": "(stereo not drawn)", "activity change, negative = inhibition": "11%"},
      {"smiles": "Cc1ccc(NS(=O)(=O)c2cc3c(cc2C)NC(=O)CO3)cc1", "activity change, negative = inhibition": "21.6%"},
      {"smiles": "C=CCn1c(-c2ccc3[nH]c(C)c(C)c3c2)n[nH]c1=S", "Potency": "5.62 µM (active)"},
      {"smiles": "CC(=O)c1c(C)oc2ccc(NS(=O)(=O)c3ccccc3)cc12", "activity change, negative = inhibition": "13.9%"},
      {"smiles": "Cc1nn(C(C)(C)C)c(OC(=O)CC(C)C)c1S(=O)(=O)c1ccccc1", "activity change, negative = inhibition": "3.7%"},
      {"smiles": "Cc1ccc(S(=O)(=O)N2CCOCC2)cc1C(=O)NC(=S)N(Cc1ccccc1)C(C)C", "Potency": "1.26 µM (active)"},
      {"smiles": "C/C(=N\\OCC(=O)O)c1ccc(Cl)cc1", "activity change, negative = inhibition": "2.12%"},
      {"smiles": "O=C(NCCCN1CCOCC1)C1CCCN(S(=O)(=O)N2CCCCC2)C1", "note": "(stereo not drawn)", "activity change, negative = inhibition": "-11%"},
      {"smiles": "COc1cccc(C(=O)NNS(=O)(=O)c2ccc(F)cc2)c1", "activity change, negative = inhibition": "3.67%"},
      {"smiles": "Cc1ccccc1NC(=O)C1CCN(C(=O)NC2CCCCC2)CC1", "activity change, negative = inhibition": "-26.7%"},
      {"smiles": "COc1ccc(NC(=O)NCCN2CCN(c3ccc(C)cc3)CC2)c(Cl)c1", "activity change, negative = inhibition": "4.43%"},
      {"smiles": "C=C(C)CNC(=S)N/N=C/c1ccccc1OCC(=O)O", "Potency": "10 µM (active)"},
      {"smiles": "COc1ccc(/C=N/NC(=O)c2cccc(C(F)(F)F)c2)cc1", "Potency": "12.6 µM (active)"},
      {"smiles": "COc1ccc(C)cc1N(CC(=O)NC(C)c1ccccc1)S(C)(=O)=O", "note": "(stereo not drawn)", "activity change, negative = inhibition": "16.1%"},
      {"smiles": "CCCOc1ccc(-c2c(C(=O)N/N=C/c3ccco3)nnn2-c2nonc2N)cc1", "Potency": "11.2 µM (active)"},
      {"smiles": "Cc1cc(C)nc(NNC2=CC(=O)CC(C)(C)C2)n1", "Potency": "17.8 µM (active)"},
      {"smiles": "O=c1c(-c2ccccc2)coc2cc(O)ccc12", "activity change, negative = inhibition": "28.4%"},
      {"smiles": "CN(CC(=O)Nc1c(Cl)cccc1Cl)C(=O)c1ccncc1", "activity change, negative = inhibition": "-13.7%"},
      {"smiles": "O=C(Cc1c(Cl)cccc1Cl)NC1CC1", "activity change, negative = inhibition": "4.83%"},
      {"smiles": "COc1ccc(OCc2cc(C(=O)NCC3(C)COC3)no2)c(Cl)c1", "activity change, negative = inhibition": "44%"},
      {"smiles": "CCC1(C)Cc2c(sc3[nH]c(=S)n(Cc4ccccc4)c(=O)c23)CO1", "note": "(stereo not drawn)", "Potency": "0.708 µM (active)"},
      {"smiles": "COc1ccccc1CNC(=O)C1CCN(S(=O)(=O)c2ccc3c(c2)OCCO3)CC1", "activity change, negative = inhibition": "-14.7%"},
      {"smiles": "CCCCc1nc(SCC(=O)Nc2nnc(C(C)C)s2)n[nH]1", "activity change, negative = inhibition": "-7.48%"},
      {"smiles": "COc1ccc(Nc2cc(C)nc(-n3nc(C)cc3C)n2)cc1", "Potency": "0.501 µM (active)"},
      {"smiles": "Cc1cccn2c(=O)c(/C=C(\\C#N)C(N)=O)c(N3CCCCCC3)nc12", "activity change, negative = inhibition": "41.5%"},
      {"smiles": "COc1cc(C2C3=C(CCCC3=O)OC3=C2C(=O)CCC3)ccc1OCC(=O)Nc1ccccc1", "activity change, negative = inhibition": "3.03%"},
      {"smiles": "Nc1nnn(CC(=O)N/N=C/c2ccccc2)n1", "activity change, negative = inhibition": "4.37%"},
      {"smiles": "CC(C(=O)N1CCN(c2ccccc2F)CC1)c1ccc([N+](=O)[O-])cc1", "note": "(stereo not drawn)", "activity change, negative = inhibition": "32.2%"},
      {"smiles": "Cc1ccc(C)c(N2CCN(S(=O)(=O)c3c(C)[nH]c(C)c3C(=O)N3CCCC3)CC2)c1", "activity change, negative = inhibition": "1.12%"},
      {"smiles": "COc1ccc(-c2cc(C(=O)N3CCN(Cc4ccc5c(c4)OCO5)CC3)on2)cc1OC", "activity change, negative = inhibition": "0.905%"},
      {"smiles": "CCOc1ccccc1/C=N/Nc1nc2ccccc2o1", "Potency": "6.31 µM (active)"},
      {"smiles": "O=C(CNC(=O)c1cccnc1)N/N=C/c1cc(Br)c(O)c(Br)c1", "activity change, negative = inhibition": "-21.6%"},
      {"smiles": "CC(NC(=O)CNC(=O)Cc1cccc2ccccc12)c1ccc(S(N)(=O)=O)cc1", "note": "(stereo not drawn)", "activity change, negative = inhibition": "31%"}
    ]}
  ]
}
